The list is not random: actives were taken first. Their share in the collection is about 2.1%.
PfHsp40 rescue: rescue of yeast from PfHsp40 toxicity, primary screen, S. cerevisiae, ATP luminescence; S. cerevisiae expressing PfHsp40, growth rescue; growth rescue, % at 12.5 µM; 340,000 compounds, 0.68% hits; in the data active = growth rescue above about 28%, passing the limit was not always enough;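 note: yeast W303a lacking pdr1 and pdr3 grown in galactose medium; growth measured after three days at 30 °C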
DUSP3 inh: VHR1 phosphatase inhibitors, primary screen, biochemical, absorbance, uHTS; Dual specificity protein phosphatase 3 (Homo sapiens), P51452; recombinant VHR phosphatase, pNPP absorbance; inhibition, % at 13.3 µM; 290,000 compounds, 0.52% hits; AID 1654, 2009; in the data active = inhibition above about 50%
Target sequence (P51452 whole entry, looked up): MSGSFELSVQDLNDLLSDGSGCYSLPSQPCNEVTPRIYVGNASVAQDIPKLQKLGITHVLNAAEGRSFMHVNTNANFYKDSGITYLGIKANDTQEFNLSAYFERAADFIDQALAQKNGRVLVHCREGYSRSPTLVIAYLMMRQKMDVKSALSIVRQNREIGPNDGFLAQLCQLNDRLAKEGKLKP
PrP 5UTR inh: inhibition of PrP 5' UTR reporter expression; inhibition, % (test concentration not listed); 340,000 compounds, 0.35% hits; cell-based PrP 5' UTR mRNA reporter, plate reader; in the data active = inhibition above about 52%
MazEF act: activators of E. coli MazEF toxin-antitoxin RNase, primary screen, biochemical, fluorescence, uHTS; activation, % at 20 µM; 350,000 compounds, 0.32% hits; Endoribonuclease toxin MazF (Escherichia coli (strain K12)), P0AE70; FAM/BHQ RNA-DNA oligo cleavage fluorescence, 5 h; in the data active = activation above about 50%
Target sequence (P0AE70 whole entry, looked up): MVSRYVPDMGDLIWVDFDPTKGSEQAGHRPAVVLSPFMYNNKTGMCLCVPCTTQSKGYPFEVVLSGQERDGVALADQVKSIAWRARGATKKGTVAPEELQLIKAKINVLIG
BJeLR lethal: MLPCN primary cell-based screen for lethality selective to Ras in HRASV12 cells | BJeLR (HRASV12) viability, CellTiter-Glo ATP luminescence, 48 h | inhibition, % (test concentration not listed) | 300,000 compounds, 0.17% hits; in the data active = inhibition above about 50%
PrPC TRFRET: inhibitors of human cell surface prion protein PrPC, primary screen, cell-based, TR-FRET | inhibition, % at 13.8 µM | 370,000 compounds, 0.43% hits | AID 720596, 2013 | TR-FRET read-out; in the data active = inhibition above about 24%
PrP 5UTR single: prion 5' UTR mRNA inhibition, cherry-pick retest. shares compounds with PrP 5UTR inh. cell-based prion protein 5' UTR reporter, plate reader. inhibition, % at 2.5 µM. 1,100 compounds, 48% hits; in the data active = inhibition above about 54%
Of the large screens only hits and unclear results are named; the others gave an inactive call (follow-up assays come after a bar, where shown).

Cn1cc(C(=O)C(=O)N2CCCCC2)c2ccccc21	none (no result: DUSP3 inh, BJeLR lethal)
Cn1c(=O)c2[nH]c(SCc3cccnc3)nc2n(C)c1=S	none (no result: DUSP3 inh, BJeLR lethal)
Cc1ccc(C2c3c(n[nH]c3C(C)C)C(=O)N2c2ccccc2)cc1 (configuration not stated)	none (no result: PfHsp40 rescue, DUSP3 inh, PrP 5UTR inh, MazEF act, BJeLR lethal)
CNS(=O)(=O)c1ccc(CNC[C@H]2O[C@@H](n3cc(C)c(=O)[nH]c3=O)C[C@@H]2O)cc1	none (no result: PfHsp40 rescue, DUSP3 inh, PrP 5UTR inh, BJeLR lethal)
CCN(CC)C(=O)CSc1nc(COc2ccccc2)nc2ccccc12	none
CCCCCNC(=O)C(C#N)c1nc2ccccc2nc1N1CCCC1 (configuration not stated)	none (no result: PrPC TRFRET)
COc1ccc(OC)c(Nc2c3c(nc4ccccc24)CCC3)c1	PrP 5UTR inh 74 | PrP 5UTR single 87
COc1ccccc1NC(=O)C1CCCN(c2ncnc3c2nc2n3CCCCC2)C1 (configuration not stated)	none
Cc1ccc(C(=O)CN2C(=O)c3ccccc3S2(=O)=O)cc1	PrP 5UTR inh 65 | PrP 5UTR single 74
Cc1nnc(NN2CCOCC2)[nH]c1=O	PrP 5UTR inh 84 | PrP 5UTR single inactive
O=C(CN1C(=O)c2ccccc2S1(=O)=O)c1ccccc1Cl	PrP 5UTR inh 69 (no result: MazEF act) | PrP 5UTR single 70
CCN(CC(=O)Nc1c(F)cccc1F)C(=O)c1cc(S(=O)(=O)NCc2ccccc2)ccc1C	none (no result: DUSP3 inh)
CC(C)COc1cccc(C(=O)Nc2ccc(N3CCOCC3)cc2N2CCOCC2)c1	none (no result: DUSP3 inh)
CC(C)NC(=O)C1(C)CCN1Cc1ccc(C(F)(F)F)cc1 (configuration not stated)	none (no result: PfHsp40 rescue, DUSP3 inh, PrP 5UTR inh, MazEF act, BJeLR lethal)
Cn1c(=O)c2ncn(C)c2n(C)c1=O	none (no result: DUSP3 inh, BJeLR lethal)
COc1cc(OC)cc(-c2cc3cc4c(cc3cn2)OCO4)c1	PrP 5UTR inh 62 (no result: DUSP3 inh, BJeLR lethal, PrPC TRFRET) | PrP 5UTR single 81
COc1cccc(/C=N/Nc2ccc([N+](=O)[O-])cn2)c1O	PrP 5UTR inh 58 | PrP 5UTR single inactive
CCc1ccc(C(=O)Nc2nc3ccccc3[nH]2)cc1	PfHsp40 rescue inconclusive, PrP 5UTR inh 63 | PrP 5UTR single inconclusive
COC(=O)C1=C(C)N(CC(C)C)C(=O)/C1=C\c1cccs1	none
c1ccc(-c2ccncc2)cc1	none (no result: DUSP3 inh, BJeLR lethal)
COC(=O)CCn1nnc(-c2ccc(C(C)C)cc2)n1	PrP 5UTR inh 73 | PrP 5UTR single 70
COc1cccc2c1C(=O)c1c(O)c3c(c(O)c1C2=O)C[C@@](O)(C(=O)CO)C[C@@H]3O[C@H]1C[C@H](N)[C@H](O)[C@H](C)O1	PfHsp40 rescue 146, PrP 5UTR inh 89, BJeLR lethal 75 | PrP 5UTR single 92
CCCNC(=O)c1ccc2c(=O)c(O)c(-c3cccc(Br)c3)[nH]c2c1	PfHsp40 rescue 182, PrP 5UTR inh 56 | PrP 5UTR single inconclusive
COc1ccc(C(NC(=O)c2cccnc2)c2cc(Cl)c3cccnc3c2O)cc1OC (configuration not stated)	PfHsp40 rescue inconclusive, PrP 5UTR inh 89 | PrP 5UTR single inactive
CN(C(=O)c1ccccc1C(=O)OCC(=O)NCc1cccs1)C1CCCCC1	PrP 5UTR inh 55 | PrP 5UTR single inactive
Cc1cc(C(=O)COC(=O)c2ccccc2O)c(C)n1CC1CCCO1 (configuration not stated)	PrP 5UTR inh 89 (no result: DUSP3 inh, BJeLR lethal) | PrP 5UTR single 90
Cc1cc([N+](=O)[O-])ccc1-c1ccc(/C=N/NC(=O)c2ccc(Br)o2)o1	none
CCN(CC)CCNC(=O)c1c(O)c2cc(OC)c(OC)cc2[nH]c1=O	PrP 5UTR inh 72 | PrP 5UTR single inactive
O=C(NC(=S)N1CCN(CCO)CC1)C12CC3CC(CC(C3)C1)C2	PrP 5UTR inh 80 | PrP 5UTR single inactive
Cc1c(/C=N\NC(=O)C2COc3ccccc3O2)c2ccccc2n1C (configuration not stated)	PrP 5UTR inh 67 | PrP 5UTR single 83
CC(C)NC(=O)c1csc([C@@H]2O[C@H](CO)[C@H](O)[C@H](O)[C@H]2O)n1	none (no result: PfHsp40 rescue, DUSP3 inh, PrP 5UTR inh, MazEF act, BJeLR lethal)
COc1ccc(CN(C)CC(=O)Nc2ccccc2C(F)(F)F)cc1	PrP 5UTR inh 81 | PrP 5UTR single inactive
CC(C)NC(=O)OC1CC2CC1[C@H]1CCCCN1C2=O (some centres not stated)	none (no result: PfHsp40 rescue, DUSP3 inh, PrP 5UTR inh, MazEF act, BJeLR lethal)
COc1cccc2c1C(=O)c1c(O)c3c(c(O)c1C2=O)CC(O)(C(C)=O)CC3OC1CC(N(C)C)C(O)C(C)O1 (configuration not stated)	PfHsp40 rescue 401, PrP 5UTR inh 88 (no result: DUSP3 inh, BJeLR lethal) | PrP 5UTR single 91
CN1CCN(c2ccc(-c3ccc4ccccc4n3)cc2)CC1	PrP 5UTR inh 92 | PrP 5UTR single 91
Cc1ccc(C(=O)OCC(=O)c2cc(C)n(CC3CCCO3)c2C)cc1 (configuration not stated)	none
COc1cccc(/C=N/Nc2ccc(C(=O)O)cc2)c1O	PrP 5UTR inh 88 | PrP 5UTR single 90
COCCn1c(C)cc(C(=O)COC(=O)c2cccnc2SC)c1C	none (no result: DUSP3 inh, BJeLR lethal)
CSc1ccc(Cl)c(C(=O)Nc2ccc(Cl)cn2)c1	none
CCN(CC(=O)Nc1c(F)cccc1F)C(=O)c1cccc(-n2cccc2)c1	none (no result: DUSP3 inh)
OC(CCCN1CCCCC1)(c1ccccc1)c1ccc(C(F)(F)F)cc1 (configuration not stated)	none (no result: DUSP3 inh, BJeLR lethal)
O=C(COc1ccc2ccccc2c1Br)NNC(=O)Nc1ccccc1	none
COCCn1c(C)cc(C(=O)COC(=O)c2ccccc2Br)c1C	PrP 5UTR inh 73 | PrP 5UTR single 71
O=C(O)CSc1c2c(nc3cc(C(=O)Nc4cccc(C(F)(F)F)c4)ccc13)CCC2	none
CC1=C(C(=O)Nc2ccc(CC(=O)NCc3ccc(OC(C)C)cc3)cc2)SCCO1	PrP 5UTR inh 72 | PrP 5UTR single 87
O=C(NCCN1C(=O)S/C(=C/c2cccnc2)C1=O)c1ccc(S(=O)(=O)N2CCCC2)cc1	PrP 5UTR inh 85 (no result: DUSP3 inh, BJeLR lethal) | PrP 5UTR single inactive
NC(=O)C(Cc1ccccc1)N1C(=O)c2ccccc2C1=O (configuration not stated)	none
Cc1ccc(C(=O)CC(=O)c2ccccc2C)c(O)c1	none
Cc1cc(C)c(S(=O)(=O)N2CCN(C(=O)CCOc3ccccc3C)CC2)c(C)c1	PrP 5UTR inh 88 (no result: DUSP3 inh, BJeLR lethal) | PrP 5UTR single inactive
COc1ccc(/C=N\NC(=O)C2C(=O)NCC2c2ccccc2)cc1O (configuration not stated)	PrP 5UTR inh 71 | PrP 5UTR single inactive
COc1ccc(CCN2CC(C(=O)NCCc3cccc(F)c3)CCC2=O)cc1 (configuration not stated)	none
Cc1nc2c(-c3ccccc3)cnn2c(N)c1-c1ccccc1	PrP 5UTR inh 65 | PrP 5UTR single inactive
COc1ccc(C(Nc2ccccn2)c2oc(CO)cc(=O)c2O)cc1 (configuration not stated)	PrP 5UTR inh 62 | PrP 5UTR single inactive
CC(C)OCCCNC(=O)Cc1ccc(Br)cc1	PrP 5UTR inh 83 | PrP 5UTR single inactive
O=[N+]([O-])c1cccc2nc3ccccc3c(NCCCn3ccnc3[N+](=O)[O-])c12	PrP 5UTR inh 87 (no result: DUSP3 inh, BJeLR lethal) | PrP 5UTR single 95

Screening results (PubChem BioAssay)
